# The full ranking holds about 33,000 sequences; the median of “E-score (-0.5 to 0.5)” is about -0.036, and the highest 2% start at about 0.37. For the sample, the highest values were picked, then their nearest neighbours and some sequences at random.
# Target: T1, Yer064c (UniProt P40041)
# T1 sequence: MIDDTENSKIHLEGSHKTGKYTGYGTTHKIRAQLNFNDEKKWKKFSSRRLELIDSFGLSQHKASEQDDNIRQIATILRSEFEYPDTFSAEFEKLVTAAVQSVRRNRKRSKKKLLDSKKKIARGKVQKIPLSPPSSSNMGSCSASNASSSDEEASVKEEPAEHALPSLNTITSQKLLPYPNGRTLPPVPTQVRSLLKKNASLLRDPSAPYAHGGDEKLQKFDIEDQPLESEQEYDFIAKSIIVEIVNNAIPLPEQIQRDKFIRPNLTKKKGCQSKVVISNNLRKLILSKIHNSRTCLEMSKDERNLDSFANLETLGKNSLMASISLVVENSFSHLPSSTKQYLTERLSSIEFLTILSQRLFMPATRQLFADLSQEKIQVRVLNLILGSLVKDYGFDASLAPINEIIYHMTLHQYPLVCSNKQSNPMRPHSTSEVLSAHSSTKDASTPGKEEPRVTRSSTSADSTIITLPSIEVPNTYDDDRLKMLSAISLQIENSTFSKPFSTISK
# Experiment: PBM E-score (8-mer binding enrichment) (E-score (-0.5 to 0.5)); higher = stronger / more preferred TF binding
# Conditions: protein concentration: 200 nM; construct: GST-full length
# How it was run: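 The E-score, a modified Wilcoxon-Mann-Whitney statistic, was computed by the Universal PBM Analysis Suite for every ungapped eight-base word pooled with its reverse complement. Scans behind it were normalised with masliner after bound GST-tagged yeast transcription factors were detected with fluorescent anti-GST. The proteins, at about 100-200 nM, had been applied to universal all-10-mer Agilent arrays made double-stranded by primer extension.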
row,Sequence,PBM E-score
1,CGTGATTA,0.393
2,AAGCATAT,0.0236
3,ACTCACCA,0.388
4,AATGATGA,0.289
5,CATTAGGA,0.0671
6,CGTCACGC,-0.184
7,AGGCGACC,-0.191
8,GCAGTCCA,0.123
9,TATGAATA,0.0885
10,GCACTCAC,0.0283
11,GAATCAGC,0.417
12,CCTAATTA,-0.151
13,ACGATCCG,-0.0916
14,CCTCATGA,0.16
15,CCTGATGC,-0.0643
16,AATCAACT,0.314
17,AACGAGAC,0.0315
18,CGCTCATC,0.0112
19,AAATCAAG,0.0497
20,CGACTATC,0.359
21,GGGTCGAA,0.0364
22,CACTCATA,0.259

row,Sequence,PBM E-score
1,AATCAAGA,0.235
2,AGGATTCA,0.24
3,CCTGACAA,-0.124
4,ACTCACGA,0.388
5,CGCAAGGA,-0.167
6,CTGGACAG,0.0136
7,ACCTTCGA,0.00431
8,GTTCTATA,-0.0345
9,CGACTCAA,0.474
10,CGACTCGC,0.361
11,AGGGATAG,-0.255
12,TCTACTCA,0.202
13,AATCAACG,0.308
14,GCCCCGGA,-0.22
15,GATAATCA,0.384
16,AGAGTCTC,0.332
17,GCCAATAC,-0.222
18,ACGGAGAT,0.0115
19,ACAGTCAA,0.319
20,AAGCGGGA,-0.239
21,AGTTTCTC,-0.105
22,TGGTAGAA,-0.0551

row,Sequence,PBM E-score
1,GGAGTCAA,0.431
2,AATCCAGC,-0.149
3,GGGTCACA,0.00589
4,GTAGCGAA,-0.0282
5,GAGAGTCC,0.256
6,ACGACTGC,0.19
7,CGTCGCTC,-0.159
8,GGGACGCA,-0.165
9,GACTCCAA,0.418
10,ACCTGGTC,-0.12
11,AGTGACCG,-0.22
12,ACGCCGCT,-0.119
13,GGTAGTAA,0.0578
14,GACAGTCA,0.409
15,GAGTTCGA,0.185
16,GAGTCGCA,0.438
17,GAGCGTAA,0.0724
18,AGTTCCAC,-0.0556
19,AGTCGATG,0.249
20,AAAGTGCC,-0.0752
21,TGAGTCCA,0.397
22,AGTCAGGC,0.449

row,Sequence,PBM E-score
1,CTAGTCCA,0.109
2,ATGATTCC,0.456
3,CAGTAAAA,-0.0284
4,ATAGGATG,0.0522
5,ACAACTCT,0.175
6,CATCCGAA,0.123
7,AGACATAT,0.137
8,ATAGTCAT,0.489
9,CTCAGTGA,0.235
10,GCTCATTA,-0.044
11,CGATGTAC,-0.0701
12,TGAGTACA,0.376
13,AGAGGCGG,-0.16
14,TAGCCACA,0.14
15,AATCAAGT,0.268
16,CACCTACG,0.0159
17,ACTCCACG,0.0785
18,ACTAAGTA,0.235
19,AATCAGTC,0.368
20,GACTCCAC,0.37
21,GTCAGTTA,0.0503
